# According to PubChem BioAssay (NCATS):
# Values without a mark were called inactive. Inconclusive results are not listed. A call without a number means that no potency is given here. Active and inactive are the calls of the source. Unless noted, calls follow the shape of the dose curve; as a rule, active = well fitted curve in the direction sought with a large enough effect; inconclusive = small, poorly fitted or top-dose-only effect, or another doubt; inactive = no such curve, though single readings can be large; an effect the other way counts as inactive or inconclusive.
# Tests used:
# [1] = biological target: Cytochrome P450 1A2 (Homo sapiens) (UniProt P05177); test: p450-cyp1a2 (AID 410; calls by dose curve; also: potency is read from the fitted curve at half-maximal effect)
# Procedure, shortened: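 Luminescent readout of luciferin formed from Luciferin-ME by human CYP1A2; data normalized against complete inhibition by 57 uM furafylline. Enzyme 20nM, substrate 100uM at Km, 100mM KPO4 buffer, 60 min reaction at room temperature.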
# [2] = biological target: Glucocorticoid receptor (Homo sapiens) (UniProt P04150); test: GR-GFP Redistribution (AID 450;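 active = compounds whose dose series gives a full or clear partial fitted curve of increased nuclear translocation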; also: potency is read from the fitted curve at half-maximal effect); settings: U2OS GR-GFP nuclear translocation, laser cytometry, 2 h
# Glucocorticoid receptor (Homo sapiens), sequence (P04150 whole entry, looked up, the tested form may be a part): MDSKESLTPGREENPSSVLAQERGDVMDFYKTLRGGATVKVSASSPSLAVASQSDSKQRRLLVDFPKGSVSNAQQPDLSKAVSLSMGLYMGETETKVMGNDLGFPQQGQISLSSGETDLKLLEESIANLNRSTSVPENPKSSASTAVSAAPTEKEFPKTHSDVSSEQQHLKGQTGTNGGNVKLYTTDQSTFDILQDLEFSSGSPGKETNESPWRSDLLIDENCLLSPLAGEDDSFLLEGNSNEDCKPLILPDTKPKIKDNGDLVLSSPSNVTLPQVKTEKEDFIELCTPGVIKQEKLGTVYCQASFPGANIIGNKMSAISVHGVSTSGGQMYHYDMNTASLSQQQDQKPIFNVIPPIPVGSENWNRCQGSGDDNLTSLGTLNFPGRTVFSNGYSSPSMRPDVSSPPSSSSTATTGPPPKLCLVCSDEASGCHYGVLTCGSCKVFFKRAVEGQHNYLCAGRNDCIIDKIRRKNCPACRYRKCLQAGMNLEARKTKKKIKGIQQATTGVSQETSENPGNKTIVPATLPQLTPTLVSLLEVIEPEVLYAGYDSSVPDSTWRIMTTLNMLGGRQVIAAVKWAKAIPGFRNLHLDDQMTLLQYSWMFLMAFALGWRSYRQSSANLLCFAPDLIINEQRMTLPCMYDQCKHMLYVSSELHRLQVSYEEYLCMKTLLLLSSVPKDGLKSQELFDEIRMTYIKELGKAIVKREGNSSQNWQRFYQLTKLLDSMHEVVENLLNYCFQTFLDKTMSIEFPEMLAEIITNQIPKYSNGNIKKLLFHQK
# [3] = biological target: Glucocorticoid receptor (Homo sapiens) (UniProt P04150); test: GR-EFC Redistribution (AID 451; calls by dose curve; also: potency is read from the fitted curve at half-maximal effect); settings: CHO-K1 GR-EFC translocation, beta-gal luminescence, 2 h
# Procedure, shortened: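 Translocation of GR-ED fusion to nuclear EA restores b-gal, read by luminescence after 1 h room-temperature detection. Engineered CHO-K1 biosensor cells, 1,000/well, exposed 2 h at 37 C to titrations up to 46 uM final.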
# [4] = biological target: Mitogen-activated protein kinase 10 (Mus musculus) (UniProt Q61831); test: JNK3 AlphaScreen Assay (AID 530; active = well fitted curve in either direction with a large enough effect, not every such curve was filed as active;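 also: kinase came from lysate of stimulated human HepG2 cells; signal reports phosphorylation of biotinylated GST-cJun 1-79 at Ser73 with 10 µM ATP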)
# Procedure, shortened: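 Compound titrations were preincubated 15 minutes at room temperature with substrate, antibody and pre-activated JNK3-containing HepG2 lysate. Reactions were started with 10 uM ATP and stopped with EDTA-containing bead buffer for AlphaScreen detection.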
# [5] = biological target: Cytochrome P450 3A4 (Homo sapiens) (UniProt P08684); test: qHTS Assay for Inhibitors and Substrates of Cytochrome P450 3A4 (AID 884); also: nearly all actives have a fitted effect of over 50% in size
# Cytochrome P450 3A4 (Homo sapiens), sequence (P08684 whole entry, looked up): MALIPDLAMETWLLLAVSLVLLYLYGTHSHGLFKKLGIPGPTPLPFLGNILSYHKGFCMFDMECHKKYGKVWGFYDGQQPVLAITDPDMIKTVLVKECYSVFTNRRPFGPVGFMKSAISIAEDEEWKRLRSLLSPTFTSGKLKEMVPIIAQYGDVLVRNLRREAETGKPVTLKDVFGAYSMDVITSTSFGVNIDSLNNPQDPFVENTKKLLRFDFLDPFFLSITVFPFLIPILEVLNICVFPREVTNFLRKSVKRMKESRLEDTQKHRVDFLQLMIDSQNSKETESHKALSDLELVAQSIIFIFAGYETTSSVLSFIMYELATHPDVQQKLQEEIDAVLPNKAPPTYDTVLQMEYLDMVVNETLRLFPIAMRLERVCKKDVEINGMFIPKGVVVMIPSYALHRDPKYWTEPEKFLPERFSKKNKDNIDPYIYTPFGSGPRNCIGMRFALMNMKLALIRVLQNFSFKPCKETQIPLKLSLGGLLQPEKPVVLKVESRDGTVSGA
# Procedure, shortened: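 20 nM human CYP3A4 with 25 uM Luciferin-PPXE (at KM) in 200 mM KPO4, preincubated 10 min with compound; NADPH regeneration started a 60 min RT reaction. Luciferin detected by luminescence, normalized to 57 uM ketoconazole as full inhibition.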
# [6] = biological target: Cytochrome P450 3A4 (Homo sapiens) (UniProt P08684); test: qHTS Assay for Activators of Cytochrome P450 3A4 (AID 885); also: nearly all actives have a fitted effect of over 65% in size; also: potency is read from the fitted curve at half-maximal effect
# Procedure, shortened: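 Quantitative HTS format: compounds preincubated with 20nM human CYP3A4 and Luciferin-PPXE substrate at KM, reaction started by NADPH regeneration, stopped after 60 min, luciferase luminescence read 20 min later.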
# [7] = biological target: Cytochrome P450 2D6 (Homo sapiens) (UniProt P10635); test: qHTS Assay for Inhibitors and Substrates of Cytochrome P450 2D6 (AID 891); also: nearly all actives have a fitted effect of over 60% in size; also: potency is read from the fitted curve at half-maximal effect;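 as to activity change, negative = inhibition: luciferin methyl ether substrate demethylated by CYP2D6 with NADPH regeneration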
# Cytochrome P450 2D6 (Homo sapiens), sequence (P10635 whole entry, looked up): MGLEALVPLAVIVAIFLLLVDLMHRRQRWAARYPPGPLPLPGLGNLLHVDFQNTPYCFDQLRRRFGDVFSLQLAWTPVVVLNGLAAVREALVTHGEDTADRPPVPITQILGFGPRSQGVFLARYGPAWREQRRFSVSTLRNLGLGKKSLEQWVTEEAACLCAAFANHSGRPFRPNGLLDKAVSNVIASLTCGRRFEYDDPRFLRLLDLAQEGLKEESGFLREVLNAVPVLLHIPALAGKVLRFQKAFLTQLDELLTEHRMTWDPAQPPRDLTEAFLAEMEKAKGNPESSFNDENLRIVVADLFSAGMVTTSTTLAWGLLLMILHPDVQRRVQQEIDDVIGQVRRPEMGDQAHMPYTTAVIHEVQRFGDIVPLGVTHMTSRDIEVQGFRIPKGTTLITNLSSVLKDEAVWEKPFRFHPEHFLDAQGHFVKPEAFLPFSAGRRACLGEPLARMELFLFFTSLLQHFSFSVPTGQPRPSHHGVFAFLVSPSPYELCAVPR
# Procedure, shortened: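 Human CYP2D6 (5 nM) with 30 uM Luciferin-ME EGE (at Km) in 100 mM KPO4, compound preincubated 10 min, then NADPH regeneration system for 60 min at room temperature. Luciferin read by luminescence; normalized to 1.43 uM quinidine.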
# [8] = biological target: DNA dC->dU-editing enzyme APOBEC-3G (Homo sapiens) (UniProt Q9HC16); test: qHTS for inhibitors of Vif-A3G interactions: Validation (AID 588379)
# DNA dC->dU-editing enzyme APOBEC-3G (Homo sapiens), sequence (Q9HC16 whole entry, looked up): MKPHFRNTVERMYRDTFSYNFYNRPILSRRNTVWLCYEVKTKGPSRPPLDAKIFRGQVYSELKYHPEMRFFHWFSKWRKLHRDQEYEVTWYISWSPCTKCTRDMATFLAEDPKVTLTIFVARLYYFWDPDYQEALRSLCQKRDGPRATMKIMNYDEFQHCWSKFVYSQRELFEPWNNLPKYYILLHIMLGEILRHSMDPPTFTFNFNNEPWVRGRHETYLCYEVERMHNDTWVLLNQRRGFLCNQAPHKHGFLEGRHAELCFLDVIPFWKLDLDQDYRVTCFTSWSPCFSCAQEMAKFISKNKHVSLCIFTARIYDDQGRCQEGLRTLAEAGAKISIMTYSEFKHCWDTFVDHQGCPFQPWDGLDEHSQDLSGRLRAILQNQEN
# Procedure, shortened: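 HeLa cells stably expressing Vif and A3G-eYFP, 700 cells/well, incubated overnight at 37 deg C, then exposed to compound overnight at 37 deg C. Inhibition of Vif-mediated degradation read as increased yellow fluorescence (Ex 488/Em 500-530) by laser-scanning cytometry.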
# [9] = test system: Zika virus NS2B-NS3 protease; test: Primary screen GU AMC qHTS for Zika virus inhibitors (AID 1347154); also: nearly all actives have a fitted effect of over 70% in size
# Procedure, shortened: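 Fluorogenic AMC-substrate cleavage by noncovalent NS2B-NS3 protease complex (25 nM, pH 8.0 Tris buffer with Tween 20) followed for 15 minutes at room temperature (~20% conversion). Percent inhibition from ex340/em450 signal change, fitted by 4-parameter Hill equation.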
# [10] = Primary qHTS for small molecule stabilizers of the endoplasmic reticulum resident proteome: Secreted ER Calcium Modulated Protein (SERCaMP) assay (AID 1508630)
# Procedure, shortened: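 GLuc-SERCaMP-expressing SH-SY5Y cells, pretreated 16 h with compound, are challenged with thapsigargin to empty ER calcium stores; after 4 h, coelenterazine is added directly to the medium and luminescence is imaged.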
# [11] = AP1 Signaling Pathway (AID 357; active = well fitted curve in either direction with a large enough effect, not every such curve was filed as active;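 also: ME-180 reporter cells stimulated with EGF at its EC50 level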)
# Procedure, shortened: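 Cells are seeded overnight, exposed to compound titrations and an EC50 level of EGF for 5 hours at 37 °C, then loaded with CCF4 dye for 2.5 hours. Beta-lactamase activity under the AP-1 element is read as a blue/green ratio.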
# [12] = NFAT Signaling Pathway (AID 444; active = well fitted curve in either direction with a large enough effect, not every such curve was filed as active;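 also: carbachol stimulus at about its EC50 of 1 µM final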); settings: Jurkat NFAT-bla M1, carbachol, beta-lactamase ratio, 5 h; at 38 µM (top of the series)
# Procedure, shortened: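 Read-out: CCF4 FRET ratio (460 nm/530 nm) after 1 h RT dye loading, used for %activity and AC50 from titration series. Cells: Jurkat NFAT-β-lactamase/M1 line, treated with compound plus 1 uM carbachol for 5 h, 37 °C.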
# [13] = Stat Signaling Pathway (AID 446; active = well fitted curve in either direction with a large enough effect, not every such curve was filed as active;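 also: ME-180 cervical cancer cells given 40 pM IL-6 alongside compound; SIE-controlled beta-lactamase reporter measured as 460/530 nm FRET emission ratio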)
# Procedure, shortened: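 IL-6/STAT signaling read in ME-180 cells via an SIE beta-lactamase reporter. Stimulus was 40 pM IL-6 (its AC50) for 5 hrs, so both activation and inhibition register.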
# [14] = biological target: 3',5'-cyclic-AMP phosphodiesterase 4B (Homo sapiens) (UniProt Q07343); test: qHTS Assay for Inhibitors of PDE-IV (AID 607; active = well fitted activation curve with a large enough effect in the main read-out, with a control signal flat, not every such curve was filed as active)
# 3',5'-cyclic-AMP phosphodiesterase 4B (Homo sapiens), sequence (Q07343 whole entry, looked up): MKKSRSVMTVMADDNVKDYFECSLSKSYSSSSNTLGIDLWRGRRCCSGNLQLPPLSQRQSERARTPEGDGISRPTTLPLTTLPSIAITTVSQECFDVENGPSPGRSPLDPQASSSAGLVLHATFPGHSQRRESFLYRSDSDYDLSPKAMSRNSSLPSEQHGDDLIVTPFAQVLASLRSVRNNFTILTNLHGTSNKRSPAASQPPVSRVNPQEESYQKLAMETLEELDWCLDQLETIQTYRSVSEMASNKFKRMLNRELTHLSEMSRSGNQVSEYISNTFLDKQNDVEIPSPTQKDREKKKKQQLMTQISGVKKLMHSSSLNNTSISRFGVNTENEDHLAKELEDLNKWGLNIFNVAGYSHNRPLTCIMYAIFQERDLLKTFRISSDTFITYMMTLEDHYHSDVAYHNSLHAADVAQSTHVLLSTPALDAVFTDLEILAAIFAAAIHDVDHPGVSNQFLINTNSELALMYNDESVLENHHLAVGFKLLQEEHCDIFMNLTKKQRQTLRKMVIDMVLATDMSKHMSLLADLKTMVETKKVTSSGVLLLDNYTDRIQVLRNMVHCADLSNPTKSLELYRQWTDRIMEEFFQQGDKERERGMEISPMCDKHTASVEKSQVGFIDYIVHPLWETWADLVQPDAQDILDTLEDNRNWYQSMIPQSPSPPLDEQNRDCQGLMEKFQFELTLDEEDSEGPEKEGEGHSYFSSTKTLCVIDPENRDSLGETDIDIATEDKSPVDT
# Procedure, shortened: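 Live HEK293 cells with a modified cyclic nucleotide-gated (CNG) channel report intracellular cAMP via membrane-potential dye fluorescence (ex 535/em 590 nm). Endogenous PDE-IV was targeted. Compounds were tested at up to 22.9 uM final; RO 20-1724 100 uM served as control.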
# [15] = biological target: Cytochrome P450 2C9 (Homo sapiens) (UniProt P11712); test: qHTS Assay for Inhibitors and Substrates of Cytochrome P450 2C9 (AID 883); also: nearly all actives have a fitted effect of over 60% in size
# Procedure, shortened: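 Inhibition of CYP2C9 is scored as loss of luminescence, with 57uM sulphaphenazole defining 100% inhibition. Substrate Luciferin-H is used at 100uM, equal to its KM; enzyme at 10nM in 25mM KPO4, 60 min at 37C with NADPH regeneration.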
# [16] = biological target: Cytochrome P450 2C19 (Homo sapiens) (UniProt P33261); test: qHTS Assay for Inhibitors and Substrates of Cytochrome P450 2C19 (AID 899); also: nearly all actives have a fitted effect of over 60% in size
# Procedure, shortened: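 5nM enzyme + 10uM Luciferin-H EGE (=KM), 50mM KPO4; cpd pin-transferred, 10 min 37C; NADPH regen, 60 min 37C; stopped w/ luciferin detection reagent, 20 min; luminescence. Normalized to 57uM ketoconazole (AC100).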
# [17] = qHTS Assay for Identification of Small Molecule Agonists for Thrombopoietin (TPO) Signaling Pathway (AID 917)
# Procedure, shortened: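 IL-3-dependent murine pro-B Ba/F3 cells, stably transfected with human TPO receptor and GpIIb-promoter luciferase, are incubated 24 hrs at 37 C with test compound and 26 pM TPO; luciferase signal is read after 10 min at room temperature.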
# [18] = biological target: Muscarinic acetylcholine receptor M1 (Rattus norvegicus) (UniProt P08482); test: qHTS Assay for Antagonists of Acetylcholine Muscarinic M1 Receptor: Measurement of IP-One Response (AID 944); also: nearly all actives have a fitted effect of over 75% in size
# Muscarinic acetylcholine receptor M1 (Rattus norvegicus), sequence (P08482 whole entry, looked up): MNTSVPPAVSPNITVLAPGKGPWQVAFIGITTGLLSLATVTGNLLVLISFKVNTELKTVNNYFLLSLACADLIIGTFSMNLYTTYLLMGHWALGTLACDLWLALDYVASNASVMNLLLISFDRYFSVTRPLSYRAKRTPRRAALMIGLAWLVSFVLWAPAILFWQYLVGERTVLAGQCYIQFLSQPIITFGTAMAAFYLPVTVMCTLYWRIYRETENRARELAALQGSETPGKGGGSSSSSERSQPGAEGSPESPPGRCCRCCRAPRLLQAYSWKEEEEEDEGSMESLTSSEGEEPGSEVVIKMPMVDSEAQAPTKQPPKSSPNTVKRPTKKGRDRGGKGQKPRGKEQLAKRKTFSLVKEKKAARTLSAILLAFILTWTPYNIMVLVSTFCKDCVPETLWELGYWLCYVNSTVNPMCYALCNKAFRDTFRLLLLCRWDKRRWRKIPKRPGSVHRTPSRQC
# Procedure, shortened: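 M1-CHO (rat), 2000 cells/well, overnight recovery; cpd 10 min; carbachol EC80 (200 nM), 30 min, HEPES buffer + 50 mM LiCl pH 7.4; IP-One HTRF, Ex 337, Em 620/665 nm.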
# [19] = biological target: Pyruvate kinase (Leishmania mexicana) (UniProt Q27686); test: qHTS Validation Assay for Inhibitors of Leishmania Mexicana Pyruvate Kinase (AID 945)
# Pyruvate kinase (Leishmania mexicana), sequence (Q27686 2-499 E452W): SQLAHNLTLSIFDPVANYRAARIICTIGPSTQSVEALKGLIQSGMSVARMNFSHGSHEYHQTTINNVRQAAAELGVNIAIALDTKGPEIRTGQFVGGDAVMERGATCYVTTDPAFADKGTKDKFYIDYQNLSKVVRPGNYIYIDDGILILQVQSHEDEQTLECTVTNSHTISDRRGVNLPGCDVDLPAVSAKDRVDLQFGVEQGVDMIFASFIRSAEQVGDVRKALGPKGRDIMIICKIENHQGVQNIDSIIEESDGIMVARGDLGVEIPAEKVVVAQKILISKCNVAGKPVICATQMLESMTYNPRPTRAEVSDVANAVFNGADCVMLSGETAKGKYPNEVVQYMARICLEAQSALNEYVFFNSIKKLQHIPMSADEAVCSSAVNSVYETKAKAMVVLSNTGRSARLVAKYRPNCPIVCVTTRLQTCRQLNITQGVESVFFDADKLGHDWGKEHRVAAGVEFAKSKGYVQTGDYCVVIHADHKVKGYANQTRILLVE
# Procedure, shortened: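 Mutant LmPYK (E451W), 0.2 nM, plus 0.5 mM PEP and 0.1 mM ADP in 50 mM imidazole pH 7.2 containing 0.01% Tween 20 and 0.05% BSA. Incubated 1 h at room temperature; luminescence via PKLight, normalized to DMSO.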
# [20] = biological target: Pyruvate kinase PKM (Homo sapiens) (UniProt P14618); test: qHTS Assay for Activators of Human Muscle Pyruvate Kinase (AID 954; active = well fitted curve in the direction sought with a large enough effect, not every such curve was filed as active)
# Procedure, shortened: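 Enzyme was run at intermediate activity so both inhibitors and activators could be detected. ATP formed from ADP and PEP by 0.1 nM human PKM2 during a 1 h room-temperature incubation was quantified by coupled luciferase luminescence.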
# [21] = biological target: Alpha-galactosidase (Coffea arabica) (UniProt Q42656); test: Counterscreen for Glucocerebrosidase Inhibitors: qHTS Assay for Coffee Bean alpha-Galactosidase at pH 4.5 (AID 957)
# Alpha-galactosidase (Coffea arabica), sequence (Q42656 whole entry, looked up): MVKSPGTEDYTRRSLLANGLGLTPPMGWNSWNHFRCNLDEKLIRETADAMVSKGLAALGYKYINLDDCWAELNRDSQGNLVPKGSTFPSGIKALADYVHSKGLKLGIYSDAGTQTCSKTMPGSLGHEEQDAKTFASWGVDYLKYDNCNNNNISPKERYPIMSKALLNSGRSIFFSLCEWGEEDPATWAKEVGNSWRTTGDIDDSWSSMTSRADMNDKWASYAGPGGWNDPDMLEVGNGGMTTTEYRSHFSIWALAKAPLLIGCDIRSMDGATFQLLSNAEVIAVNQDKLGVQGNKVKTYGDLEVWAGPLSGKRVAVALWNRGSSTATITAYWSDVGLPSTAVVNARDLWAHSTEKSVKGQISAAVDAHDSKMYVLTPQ
# Procedure, shortened: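 Coffee bean alpha-galactosidase 2 nM, substrate 4-MU-alpha-Gal 80 uM, pH 4.5 citrate/Tween-20, 20 min RT. Cpd titration 0.7 nM–77 uM. Stop pH 10, fluorescence 365/440 nm; Hill-equation AC50.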
# [22] = biological target: Alpha-galactosidase A (Homo sapiens) (UniProt P06280); test: Counterscreen for Glucocerebrosidase Inhibitors: qHTS Assay for Human alpha-Galactosidase at pH 4.5 (AID 992)
# Alpha-galactosidase A (Homo sapiens), sequence (P06280 whole entry, looked up): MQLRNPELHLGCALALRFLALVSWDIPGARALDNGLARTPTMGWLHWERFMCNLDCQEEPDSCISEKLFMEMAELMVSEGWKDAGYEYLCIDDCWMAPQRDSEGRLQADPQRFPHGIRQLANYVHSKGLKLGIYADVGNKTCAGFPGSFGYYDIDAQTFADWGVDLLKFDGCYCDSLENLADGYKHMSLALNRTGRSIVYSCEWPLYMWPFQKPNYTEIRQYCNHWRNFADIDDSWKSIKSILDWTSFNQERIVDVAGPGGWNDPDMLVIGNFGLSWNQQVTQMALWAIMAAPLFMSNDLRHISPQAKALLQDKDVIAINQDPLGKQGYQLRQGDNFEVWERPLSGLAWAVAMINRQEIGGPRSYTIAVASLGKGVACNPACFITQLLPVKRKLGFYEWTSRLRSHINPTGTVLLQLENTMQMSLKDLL
# Procedure, shortened: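 Read-out is 4-methylumbelliferone fluorescence (365 nm excitation, 440 nm emission) after a pH 10 NaOH/glycine stop. Reactions held 2 nM enzyme and 80 uM substrate at pH 4.5 for 20 min at room temperature.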
# [23] = biological target: alpha-glucosidase (Oryza sativa, rice) (UniProt Q653V4); test: Counterscreen for Glucocerebrosidase Inhibitors: qHTS Assay for Rice alpha-Glucosidase at pH 5.0 (AID 997)
# Procedure, shortened: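 Rice alpha-glucosidase (4 nM final) with 400 uM 4-methylumbelliferyl-alpha-D-glucopyranoside in citrate buffer pH 5.0, 20 min at room temperature, stopped at pH 10; fluorescence 365/440 nm, compounds 0.7 nM–77 uM, AC50 from Hill fits.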
# [24] = biological target: Alpha-galactosidase (Coffea arabica) (UniProt Q42656); test: Counterscreen for Glucocerebrosidase Inhibitors: qHTS Assay for Coffee Bean alpha-Galactosidase at pH 5.9 (AID 998)
# Procedure, shortened: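 Compounds were titrated from 0.7 nM to 77 uM against green coffee bean alpha-galactosidase (2 nM) using 80 uM fluorogenic 4-methylumbelliferyl substrate. After 20 min at room temperature, reactions were stopped at pH 10 and read by fluorescence.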
# [25] = biological target: Ubiquitin carboxyl-terminal hydrolase 1 (Homo sapiens) (UniProt O94782); test: Inhibitors of USP1/UAF1: Pilot qHTS (AID 504865);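 also: rhodamine fluorescence freed from ubiquitin-rhodamine substrate followed over time; top concentration of the series differs between compounds; nearly all actives have a fitted effect of over 35% in size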
# Procedure, shortened: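 Enzyme-free wells gave the negative control, while test wells held 1nM USP1/UAF1 preincubated with compound for 15 min at room temperature. Ub-Rho at 150nM final started the reaction, and fluorescence at 480/540 nm was recorded kinetically.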
compound,measurement,setting,value
c1ccc(CCCCN2CCC(c3ccccc3)CC2)cc1,Potency,[1],15.8 µM (active)
same,Potency,[2],> 46 µM
same,Potency,[3],> 46 µM
same,outcome,[4],inactive
same,Potency,[5],inactive
same,Potency,[6],31.6 µM (active)
same,Potency,[7],0.0398 µM (active)
same,Potency,[8],inactive
same,Potency,[9],inactive
same,Potency,[10],inactive
COc1ccc(CNC(=O)/C=C\c2ccc3[nH]cc(CCN(C)C)c3c2)cc1,outcome,[11],inactive
same,Potency,[1],inactive
same,"activity change, negative = inhibition",[12],-13.5%
same,outcome,[13],inactive
same,Potency,[2],> 46 µM
same,Potency,[3],> 46 µM
same,outcome,[4],inactive
same,Potency,[14],inactive
same,Potency,[15],inactive
same,Potency,[6],inactive
same,Potency,[7],inactive
same,Potency,[16],inactive
same,outcome,[17],inactive
same,Potency,[18],inactive
same,outcome,[19],inactive
same,outcome,[20],inactive
same,outcome,[21],inactive
same,outcome,[22],inactive
same,outcome,[23],inactive
same,outcome,[24],inactive
same,Potency,[25],inactive
same,Potency,[8],inactive
same,Potency,[9],inactive
same,Potency,[10],inactive
O=C1CC[C@@]2(O)[C@H]3Cc4ccc(O)c5c4[C@@]2(CCN3CC2CC2)[C@@H]1O5,outcome,[11],inactive
same,"activity change, negative = inhibition",[12],8.31%
same,outcome,[13],inactive
same,outcome,[4],inactive
same,Potency,[14],inactive
same,outcome,[17],inactive
same,Potency,[18],inactive
same,outcome,[19],inactive
same,outcome,[21],inactive
same,outcome,[22],inactive
same,outcome,[23],inactive
same,outcome,[24],inactive
same,Potency,[25],inactive
same,Potency,[8],inactive
same,Potency,[9],inactive
same,Potency,[10],inactive
